Measurements taken from the supplement of paper PMC7530171.
± gives the standard deviation.

The molecules below were run on THP-1 (assay: THP-1 cell loss relative to DMSO control; higher = more host cell loss (toxicity); extreme values may be limits of the assay). Details: 10 µM; 4 days; infection: M. tuberculosis H37Rv.
Protocol: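 OICR kinase inhibitor library screened in duplicate at 10 uM against M. tuberculosis-infected THP-1 macrophages, 4 days at 37 C. THP-1 cell loss (cytotoxicity or loss of adherence) was quantified from Hoechst-stained nuclei counts by high-content imaging and normalised to the 1% DMSO control; 100 = complete loss of host cells.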

SMILES	THP-1 cell loss [%]
O=c1[nH]c2ccc(Cl)cc2c(N[C@@H]2CN3CCC2CC3)c1-c1nc2ccccc2[nH]1	100
Cn1cc(C2=C(c3cn(C4CCN(Cc5ccccn5)CC4)c4ccccc34)C(=O)NC2=O)c2ccccc21 [Enzastaurin]	52.5 ± 67
COC[C@H]1OC(=O)c2coc3c2[C@@]1(C)C1=C(C3=O)[C@@H]2CCC(=O)[C@@]2(C)C[C@H]1OC(C)=O [Wortmannin]	45.8 ± 7.5
O=C1NC(=O)c2c1c1c3ccccc3[nH]c1c1[nH]c3ccccc3c21 [Arcyriaflavin A]	75.7 ± 34
O=C1Nc2ccc3ncsc3c2/C1=C/c1cnc[nH]1 [Imidazolo-oxindole PKR inhibitor C16]	100
COc1ccc2c(c[n+](C)c3c4cc5c(cc4ccc23)OCO5)c1OC [Chelerythrine chloride]	100
CN[C@@H]1C[C@H]2O[C@@](C)([C@@H]1OC)n1c3ccccc3c3c4c(c5c6ccccc6n2c5c31)C(=O)NC4 [Staurosporine]	100
COc1ccc2c(c1)/C(=C/c1cnc[nH]1)C(=O)N2	53.2 ± 9.3
Cc1n[nH]c2ccc(-c3cncc(OC[C@@H](N)Cc4c[nH]c5ccccc45)c3)cc12	100
C/C(O)=C(\C#N)C(=O)Nc1cc(Br)ccc1Br	4 ± 5.7
COC(=O)[C@@]1(O)C[C@H]2O[C@]1(C)n1c3ccccc3c3c4c(c5c6ccccc6n2c5c31)C(=O)NC4	100
CC(=O)c1c(O)c(C)c(O)c(Cc2c(O)c3c(c(C(=O)/C=C/c4ccccc4)c2O)OC(C)(C)C=C3)c1O [Rottlerin]	71.2 ± 41
Cc1ccccc1-n1c(Cn2cnc3c(N)ncnc32)nc2cccc(C)c2c1=O	5.83 ± 8.2
CCn1cnc2c(Nc3cccc(Cl)c3)nc(N[C@@H]3CCCC[C@@H]3N)nc21	100
NC(=S)N/N=C/c1coc2ccccc2c1=O.[Cl][Cu][Cl]	16.3 ± 5.1
N#C/C(=C\c1ccc(O)c(O)c1)C(N)=S	11.5 ± 1.3
C[C@]12O[C@H](C[C@]1(O)CO)n1c3ccccc3c3c4c(c5c6ccccc6n2c5c31)CNC4=O [Lestaurtinib]	100
O=C1NC(=O)c2c1c1c3ccccc3n3c1c1c2c2ccccc2n1[C@H]1CC[C@@H]3O1	100
